Compound activity: PubChem, Sanford-Burnham Center for Chemical Genomics
The list is not random: actives were taken first. Their share in the collection is about 28%.
CYP2C9 activ = human CYP2C9 activators, primary screen, biochemical, luminescence; hit rate 1.4% among 96,000; activation factor at 5 µM; Cytochrome P450 2C9 (Homo sapiens), P11712; recombinant CYP2C9, luciferin-H conversion; active compounds read high; factor 1 = untreated enzyme, 0 = blocked;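 active means activation factor of 2 or more for CYP2C9 at a 5 µM dose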;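 further: 0 = sulfaphenazole-blocked wells and 1 = vehicle-only wells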
CYP2C9 inh = blockers of cytochrome P450 2C9 activity – biochemical, luminescence, ADME assay, primary screen; P11712; CYP2C9 Supersomes, luciferin-H conversion; inhibition, % at 5 µM; hit rate 20% among 96,000; AID 777, 2007;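 active means blocking of liver enzyme CYP2C9 beyond about 50% at 5 µM, limit read from the data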
CD11b adhes inh = inhibitors of CD11b/CD18 adhesion to fibrinogen, primary screen, K562 cells, luminescence. hit rate 0.54% among 93,000. inhibition, % at 10 µM. AID 1497, 2009. ATPlite luminescence; Mn2+ added to activate the integrin. Integrin beta-2 (Homo sapiens) + Integrin alpha-M (Homo sapiens), P05107+P11215;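 active means primary inhibition of 50% or more at 10 µM, then 40% or more on retest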
CD11b adhes enh = enhancers of CD11b/CD18 adhesion to fibrinogen, primary screen, K562 cells, luminescence; Integrin beta-2 (Homo sapiens) + Integrin alpha-M (Homo sapiens), P05107+P11215; ATPlite luminescence; activation, % at 10 µM; hit rate 0.07% among 93,000; AID 1499, 2009;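 active means 10 µM primary screen giving 50% or more activity, confirmed by 40% or more on retest at that dose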
CYP2C19 inh = blockers of cytochrome P450 2C19 activity – biochemical, luminescence, ADME assay, primary screen | inhibition, % at 5 µM | CYP2C19 Supersomes, luciferin-H EGE luminescence, 30 min | P33261 | hit rate 21% among 96,000;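 active means CYP2C19 inhibition above a set limit at 5 µM in the primary screen, cut at about 50% in these data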;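 further: plate controls were negative control wells for no effect and 2.5 mM tranylcypromine positive control for full effect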
CYP2C19 activ = human CYP2C19 activators, primary screen, biochemical, luminescence | 96,000 tested, under 10 active | activation factor at 5 µM | recombinant CYP2C19, luciferin-H EGE luminescence; active compounds read high; 0 = fully inhibited enzyme, 1 = untreated enzyme | Cytochrome P450 2C19 (Homo sapiens), P33261;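 active means activation factor of at least 2 at 5 µM in the primary screen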;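 further: 0 = wells with 2.5 mM tranylcypromine and 1 = vehicle-only wells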
Starred values were filed as active, the others as inactive; x = no result shown.

SMILES	CYP2C9 activ	CYP2C9 inh	CD11b adhes inh	CD11b adhes enh	CYP2C19 inh	CYP2C19 activ
Cc1ccc(SCCNS(=O)(=O)c2ccc(F)cc2)cc1	0.1	88*	35	-2	96*	0
O=C(NCSc1ccnc(SCNC(=O)c2ccc(F)cc2)n1)c1ccc(F)cc1	0.9	8	-22	75	6	0.9
Cc1cc(=O)[nH]c(SCCOc2cccc(C(F)(F)F)c2)n1	1	-1	11	-2	18	0.8
Cc1cc(C)c(C#N)c(SC2CCCCC2=O)n1 (configuration not stated)	1.2	-18	-24	0	61*	0.4
O=C(CCCOc1ccc(Cl)cc1Cl)N/N=C/c1ccc(Cl)cc1	x	x	5	-5	x	x
CS(=O)(=O)N(CC(N)=O)c1ccc(F)c(Cl)c1	0.9	6	-10	0	16	0.8
Cc1ccc(-c2nc3nc4ccccc4nc3n2Cc2ccco2)cc1	0.8	24	21	-3	1	1
CCOC(=O)N1CCC(NC(=O)c2ccc3c(=O)n4c(nc3c2)CCCC4)CC1	0.7	29	-9	-4	2	1
COC(=O)c1[nH]c2ccc(Cl)cc2c1NC(=O)CN1CCc2cc(OC)c(OC)cc2C1	0.1	89*	12	1	87*	0.1
Cc1cc(C(=O)CSc2nc3ccccc3c(=O)n2C)c(C)n1Cc1ccc2c(c1)OCO2	0.2	85*	98	-7	76*	0.2
CCOC(=O)N1CCC(=NNC(=O)COc2ccc(C#N)cc2)CC1	x	x	-14	-4	x	x
CCOc1ccccc1NC(=O)CN1CCC(NC(=O)c2ccccc2)CC1	1.9	-91	x	x	95*	0
CCOC(=O)C1=C(N)N2C(=O)C(C)SC2=C(C(=O)OC)C1c1cccc(OC)c1 (configuration not stated)	0.8	24	25	-6	21	0.8
O=C(Nc1ccc2c(c1)OCO2)Nc1ccc(Cl)cc1Cl	0.9	10	-43	-1	19	0.8
CCOc1cccc2sc(=NC(=O)c3ccc(S(=O)(=O)N4CCOCC4)cc3)n(C)c12	0.4	56*	-9	-1	32	0.7
O=C(NCC1CCCO1)c1csc2c1CCCC2 (configuration not stated)	1.5	-47	4	-2	0	1
Cc1ccc(C)c2nc(SCC(=O)N3CCCc4ccccc43)c(C#N)cc12	0.8	25	50	-1	6	0.9
Cc1cc(Cl)ccc1OCC(=O)NCCC(=O)O	0.7	27	-8	5	-3	1
O=C(c1cccc2c1-c1ccccc1/C2=N/O)N1CCCCC1	0.5	50	-6	-2	51*	0.5
CC(C)c1ccccc1OCC(=O)NCC(c1cccs1)N1CCOCC1 (configuration not stated)	0.8	19	7	1	68*	0.3
Cc1cc2n(n1)C(c1cccs1)Nc1ccccc1-2 (configuration not stated)	0.7	35	-6	-2	30	0.7
Cc1onc(-c2ccccc2Cl)c1C(=O)NCc1ccccn1	0.9	8	1	-7	47	0.5
COC(=O)c1ccccc1NC(=S)NC(=O)C1CC1	0.7	26	-14	-2	52*	0.5
c1ccc(CCNc2ccc3nncn3n2)cc1	1.1	-9	8	-1	64*	0.4
Cc1cc(=O)oc(C)c1C(=O)OCC(=O)c1ccccc1	0.9	12	-11	-2	39	0.6
SMILES	CYP2C9 activ	CYP2C9 inh	CD11b adhes inh	CD11b adhes enh	CYP2C19 inh	CYP2C19 activ
c1ccc(-c2n[nH]c(-c3ccccn3)n2)nc1	0.9	14	-30	0	67*	0.3
COc1cccc(C2C(C#N)=C(N)OC3=C2C(=O)CC(c2ccco2)C3)c1OCc1ccc(F)cc1 (configuration not stated)	0.1	89*	x	x	80*	0.2
C#Cc1ccc(C(=O)Nc2cc(C(N)=O)ccc2N2CCOCC2)cc1	0.8	16	50	52	2	1
COc1cc(C)nc(OCCNC(=O)COc2ccc(Cl)cc2C)n1	0.5	46	-20	-2	73*	0.3
Cc1ccc(N2C(=O)CC(Nc3ccccc3)C2=O)cc1 (configuration not stated)	0.9	9	-5	-2	53*	0.5
O=C(N/N=C/c1ccccc1Br)c1ccc(CSc2cccc3cccnc23)cc1	0.5	50*	8	10	45	0.6
COc1ccc(OC)c(C(c2nnnn2C2CCCC2)N2CCc3ccccc3C2)c1 (configuration not stated)	0.5	54*	1	-2	80*	0.2
COc1cc(CC(=O)NCc2ccco2)cc(OC)c1OC	1.1	-6	-2	7	21	0.8
COc1ccc2nc(NC(=O)CSC3=NCCS3)sc2c1	0.7	29	6	0	64*	0.4
COc1ccc(CCNS(=O)(=O)c2ccc3c(c2)n(C)c(=O)c(=O)n3C)cc1OC	1.1	-8	2	-2	3	1
Cc1cc(NC(=O)CSc2nnc(-c3ccco3)n2Cc2ccco2)no1	0.6	41	-1	0	21	0.8
C=C(C)c1nc(N)nc(N)n1	1	3	-5	-2	-2	1
O=C(NCc1ccco1)C1CCC(CNS(=O)(=O)c2cccc3cccnc23)CC1 (configuration not stated)	1.1	-9	9	12	4	1
CCCn1c(SCC(=O)NCCc2ccccc2)nnc1-c1ccccn1	0.4	56*	x	x	56*	0.4
Cc1ccc(CNC(=O)Cn2c([N+](=O)[O-])cnc2C)cc1	1	0	-34	-4	3	1
COc1ccc(C/C(O)=C(\C#N)c2nc3ccccc3s2)cc1	0.3	68*	104*	-11	-1	1
C=CCC1(C#N)C(SC)=NC2=C(C(=O)CC(C)(C)C2)C1c1ccc(Br)cc1 (configuration not stated)	x	x	14	-2	x	x
C=CCn1c(-c2csc3ccccc23)n[nH]c1=S	0.2	78*	-1	-3	93*	0.1
COc1ccc(NC(=O)CSc2nc3c(c(-c4cccs4)c2C#N)CN(C)CC3)cc1OC	0.4	64*	x	x	50	0.5
COc1ccc(N(CC(=O)Nc2ccc3c(c2)OCO3)S(C)(=O)=O)c(OC)c1	0.3	69*	1	1	16	0.8
CC(C)CSc1nc2ccccc2n1CC(N)=O	1.1	-12	12	5	7	0.9
CCOc1cccc(NC(=O)CSc2nc(C)c3c(c2C#N)CCCC3)c1	0.8	16	x	x	14	0.9
CCCCn1nc(CC(=O)O)c2ccccc2c1=O	1	3	-6	0	69*	0.3
CN1CCN(c2cc3c(c4c2[nH]c2ccccc24)C(=O)CC(C)(C)C3)CC1	0.2	78*	16	9	61*	0.4
COc1ccc(-n2nc3c(c2NC(=O)C2CCCC2)CS(=O)C3)cc1 (configuration not stated)	0.9	5	-26	-4	9	0.9
